14 molecules from PubChem BioAssay (NCI) can be followed below.

Holding throughout (test): NCI-60 one-dose screen, 48 h (100 = growth as untreated, 0 = no growth, -100 = all killed)
Holding throughout (conditions): 10 µM

Experiment [1] concerns NCI-H23 lung.
The subject of experiment [2] is NCI-H226 lung.
In experiment [3] the test system is NCI-H322M lung.
In experiment [4] the test system is NCI-H460 lung.
The subject of experiment [5] is HOP-92 NSCLC.
Experiment [6] concerns NCI-H522 lung.
In experiment [7] the test system is A549/ATCC NSCLC.
The subject of experiment [8] is 786-0 renal.
Experiment [9] has as its system COLO 205 colon.
Experiment [10] deals with HOP-62 NSCLC.

About 83,000 compounds went through this panel and 20% of them were active in at least one assay; those are over-represented in the sample as a whole.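 Activity criterion: percent growth below 10, measured after cells in 96-well plates were exposed to a single compound concentration for 48 hours.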 Unmarked numbers belong to inactive results. Calls of active or inactive are those of the source.

On to `O=C(CNc1nc(-c2ccccc2)cs1)Nc1ccc(Cl)cc1`, for which the growth was -93.8% (active) in [1]; -62.5% (active) in experiment [2]; -98% (active) in experiment [3]; -51.2% (active) in experiment [4]; -71.9% (active) in [5]; -80.2% (active) in [6]. In addition, the results for the growth in experiment [7], in experiment [8] and in experiment [9] were -49.8% (active), -72.8% (active) and -80.1% (active), respectively.

`CN(C(=O)c1ccc(C(F)(F)F)cc1C(F)(F)F)c1sc2c(c1C#N)CCC(=O)C2`: the growth in experiment [1] was 50%; in experiment [2] it was 102%; in experiment [3], 93.6%; in experiment [4], 113%; in experiment [5], 80.6%; in experiment [6], -59.7% (active). In addition, the growth is 94.4% in experiment [7], 85.2% in experiment [8] and 112% in experiment [9].

Turning to `O=C(CSc1nnc(-c2ccc3nc(-c4ccccc4)[nH]c3c2)o1)Nc1ccc(Br)cc1`, the growth was 54.2% in experiment [1]; 80.2% in [2]; 86.3% in experiment [3]; 6.71% (active) in experiment [4]; 135% in [5]; 61.2% in experiment [6]. In addition, the growth in experiment [7] was 66.2%; in experiment [8] it was 66.7%; in [9] it was 81.1%.

Take `COc1cc(C2CC(c3ccc(C)cc3)=Nc3c(N)nc(N)nc3N2)ccc1Oc1nc(Nc2ccc(F)cc2)nc(N(C)C)n1` (stereo unspecified): the growth was 73% in [1]; 61.4% in [2]; 86.6% in experiment [3]; 37.7% in experiment [4]; 9.32% (active) in [5]; 87.3% in experiment [6]. For the same molecule, the results for the growth in experiment [7], in [8] and in experiment [9] were 88.1%, 50.4% and 48.1%, respectively.

For `O=C1Nc2cc(Cl)ccc2/C1=C/c1ccc(OCc2ccc(Br)cc2F)cc1`, the growth in experiment [1] is -68.8% (active); in [2], -70.6% (active); in [3], 5.43% (active); in experiment [4] it was -81.5% (active); in [5], -43.4% (active); in experiment [6], -52.5% (active). For the same molecule, the growth in [7] is -75.2% (active); in experiment [8], -88.7% (active); in [9] it was -43% (active).

For `COc1cnc2c(c1)C(=O)c1c-2n(CCCNCCO)c(=O)c2cc(OC)c(OC)cc12`, the growth was 3.38% (active) in experiment [1]; 15.4% in [2]; 30.9% in experiment [3]; 10.2% in [4]; 54.4% in experiment [5]; 15.1% in experiment [6]. Besides, the growth in [7] was 43%; in experiment [8] it was -11.9% (active); in experiment [9], 15.4%.

For `O=C(NO)c1ccc(CN2CCN(c3nc(-c4ccccc4)c4ccccc4n3)CC2)cc1`, the growth is -5.08% (active) in [1]; 3.26% (active) in [2]; 23.6% in [3]; 2.94% (active) in [10]; 6.1% (active) in [4]; 37% in experiment [5]. Further, the growth in experiment [6] was -21.2% (active); in [8], 14%; in experiment [9], 6.97% (active).

With `O=C(Nc1ccc(OCc2ccccc2)cc1)Nc1ccc(Cl)c(C(F)(F)F)c1`, the growth is -5.44% (active) in experiment [1]; -27.7% (active) in experiment [2]; 7% (active) in experiment [3]; 5.97% (active) in experiment [10]; 3.69% (active) in [4]; -38.7% (active) in experiment [5]. In addition, the growth in experiment [6] is -20.3% (active); in [8], 17.9%; in experiment [9] it was -72.7% (active).

Regarding `Cc1ccc(C(=O)CSc2nnc(-c3c[nH]c4ccccc34)n2-c2ccccc2)cc1`, the growth in [1] is 17.3%; in experiment [2], -41.3% (active); in experiment [3], 74.9%; in [4], 29.3%; in experiment [5], -7.56% (active); in experiment [6], 1.43% (active). Further, the growth in experiment [7] was 53.3%; in [8], -35.4% (active); in experiment [9], 75%.

Consider `COc1ccc(-c2c(N)c(=O)n(C)c3ccccc23)cc1`, for which the growth was 67.7% in [1]; 46.5% in experiment [2]; 77% in experiment [3]; 75.3% in [10]; 88.1% in [4]; 9.05% (active) in experiment [5]. Moreover, the growth in experiment [6] was 61.1%; in experiment [8] it was 73.5%; in experiment [9], 103%.

Regarding `Cc1cc(C)nc(NS(=O)(=O)c2ccc(N/C(N)=N/c3nccc(-c4ccccc4)n3)cc2)n1`, the growth in [1] is 57.1%; in experiment [2] it was 49.6%; in experiment [3], 75.6%; in experiment [4], 76.3%; in experiment [5] it was 43.6%; in experiment [6], 76.2%. Besides, the growth was 63% in [7], 72.1% in experiment [8] and 91.1% in [9].

`Cc1cccc2cc(-c3cc(-c4ccccc4)nc(=O)[nH]3)c(Cl)nc12`: the growth in experiment [1] was 88.7%; in experiment [2] it was 75.7%; in [3], 89.9%; in experiment [10] it was 109%; in [4], 80.7%; in experiment [5] it was 77.1%. Moreover, the results for the growth in [6], in [8] and in [9] were 87.7%, 91.6% and 119%, respectively.

With `N#Cc1c(-c2ccc(F)cc2)nc(SCc2ccc(F)cc2)nc1N1CCOCC1`, the growth in [1] was 71.8%; in experiment [2], 48.4%; in [3], 78.4%; in experiment [4], 73.9%; in experiment [5], 34.3%; in experiment [6] it was 55%. In addition, the growth in [7] was 69%; in [8], 24.7%; in experiment [9], 97.7%.

With `CN1CCc2c(sc3ncnc(N/N=C/c4cn(-c5ccccc5)nc4-c4ccc(Br)cc4)c23)C1`, the growth in [1] is 8.68% (active); in [2], 81.2%; in [3] it was 33.5%; in experiment [4], 18.7%; in experiment [5], 71.8%; in [6], 54.7%. In addition, the growth is 25.3% in experiment [7], 65.7% in [8] and 5.81% (active) in experiment [9].
